Measurements as given in PubChem BioAssay (NCATS).
A number with no mark means an inactive call. Results filed as inconclusive are left out. Entries that show only a call come without a potency. Calls of active or inactive are those of the source. Calls come from the whole dose curve; as a rule, active = well fitted curve in the direction sought with a large enough effect; inconclusive = small, poorly fitted or top-dose-only effect, or another doubt; inactive = no such curve, though single readings can be large; an effect the other way counts as inactive or inconclusive.

Key:
[1] = molecular target: Glutathione peroxidase 1 (Homo sapiens) (UniProt P07203); test: Primary qHTS Assay for Inhibitors of Recombinant Selenoprotein Glutathione Peroxidase 1 (GPX1) (AID 1845191); note: nearly all actives have a fitted effect of over 65% in size
Procedure, shortened: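 GPX1 10 nM, GR 100 nM, GSH 1 mM, NADPH 0.5 mM, CHP 0.5 mM (final). 30-min cpd preincubation, RT. Ex340/Em450 read t=0, t=15 min.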

[2] = molecular target: Phospholipid hydroperoxide glutathione peroxidase GPX4 (Homo sapiens) (UniProt P36969); test: Primary qHTS Assay for Inhibitors of Recombinant Selenoprotein Glutathione Peroxidase 4 (GPX4) (AID 1845192); note: nearly all actives have a fitted effect of over 65% in size; for activity change, negative = inhibition: series mostly up to about 50 µM
Procedure, shortened: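 qHTS, GR-coupled: GPX4 200 nM + cpd 30 min RT → GSH 1 mM, NADPH 0.5 mM, GR 100 nM → CHP 0.5 mM start; fluor 340/450 at t0 and t15 min; no-enzyme wells as control.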

[3] = molecular target: Luciferin 4-monooxygenase (Photinus pyralis) (UniProt P08659); test: Primary firefly luciferase (FLuc) qHTS assay for identification of artifact compounds. (AID 1845220); note: nearly all actives have a fitted effect of over 60% in size; for activity change, negative = inhibition: series mostly up to about 54 µM
Procedure, shortened: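 Reaction readout was CCD-imaged luminescence, taken 5 min after adding 10 nM purified firefly enzyme to compound-treated wells holding 10 uM luciferin and ATP in pH 7.6 buffer.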

[4] = Primary fluorescence-based thiol-reactive (MSTI) qHTS assay for identification of artifact compounds. (AID 1845221); note: nearly all actives have a fitted effect of over 65% in size; note: potency is the fitted concentration of half-maximal effect;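 for activity change, negative = thiol reactive: series mostly up to about 54 µM; thiol-reactive compounds lower the probe fluorescence signal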
Procedure, shortened: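 In PBS pH 7.4 with 2% DMSO, each compound met 4 uM MSTI for one hour at ambient temperature, shielded from light, before fluorescence detection.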

[5] = tested on: Nanoluciferase (engineered Oplophorus gracilirostris luciferase); test: Primary Nanoluciferase (NLuc) qHTS assay for identification of artifact compounds. (AID 1845222);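 note: NLuc secreted into diluted conditioned medium of S16 cells; series mostly up to about 54 µM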
Procedure, shortened: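 Concentration-response data were obtained by luminescence after 5 min with Nano-Glo substrate at 1:100. The enzyme was diluted S16 NLuc-expressing cell medium, preincubated with compound for 15 min at RT. Curves were fitted with a 4-parameter Hill model.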

Sequence of Glutathione peroxidase 1 (Homo sapiens) (P07203 whole entry, looked up): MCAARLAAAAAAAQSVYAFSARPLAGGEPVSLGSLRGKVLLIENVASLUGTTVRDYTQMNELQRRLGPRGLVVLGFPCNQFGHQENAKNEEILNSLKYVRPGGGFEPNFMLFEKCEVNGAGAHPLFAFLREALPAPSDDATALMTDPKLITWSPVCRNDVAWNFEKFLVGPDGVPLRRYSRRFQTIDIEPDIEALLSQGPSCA
Sequence of Phospholipid hydroperoxide glutathione peroxidase GPX4 (Homo sapiens) (P36969 whole entry, looked up): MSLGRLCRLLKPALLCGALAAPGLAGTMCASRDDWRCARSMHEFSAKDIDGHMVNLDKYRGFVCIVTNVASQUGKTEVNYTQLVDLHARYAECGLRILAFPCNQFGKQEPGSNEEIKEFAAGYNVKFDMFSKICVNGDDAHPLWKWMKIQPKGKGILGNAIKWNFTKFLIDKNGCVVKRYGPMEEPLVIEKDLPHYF

SMILES	Potency [1]	Potency [2]	Potency [3]	Potency [4]	Potency [5]	activity change, negative = inhibition [3]	activity change, negative = thiol reactive [4]	activity, negative = inhibition [5]	activity, negative = inhibition [1]	outcome [2]
CCC(C)(O)C(O)C(=O)OCc1ccc(O[C@@H]2O[C@H](CO)[C@@H](O)[C@H](O)[C@H]2O)cc1 (stereo not given in full)	inactive	inactive	inactive	inactive	inactive	–	–	–	–	–
COC(=O)[C@@]1(C)CC[C@]2(C(=O)O[C@@H]3O[C@H](CO)[C@@H](O)[C@H](O)[C@H]3O)CC[C@]3(C)C(=CCC4[C@@]5(C)CC[C@H](O[C@@H]6O[C@H](C(=O)O)[C@@H](O)[C@H](O)[C@H]6O)C(C)(C)C5CC[C@]43C)[C@@H]2C1 (stereo not given in full)	inactive	inactive	–	–	–	-8.19% [at 11.6 µM]	77.9% [at 11.5 µM]	-2.3% [at 11.6 µM]	–	–
CC1(C)CC[C@]2(C(=O)O[C@@H]3O[C@H](CO)[C@@H](O)[C@H](O)[C@H]3O)CC[C@]3(C)C(=CCC4[C@@]5(C)C[C@@H](O)[C@H](O)C(CO)(CO)C5CC[C@]43C)C2[C@@H]1O (stereo not given in full)	inactive	inactive	inactive	inactive	inactive	–	–	–	–	–
CC1CC(=O)C2=C(O1)OC1(C)CCC3C(C)(C)C=CC(=O)C3(C)C1C2 (stereo not given)	inactive	inactive	inactive	7.36 µM (active)	inactive	–	–	–	–	–
CC(=C/C(=O)O)/C=C/[C@]1(O)[C@@]2(C)CO[C@]1(C)C[C@H](O[C@@H]1O[C@H](CO)[C@@H](O)[C@H](O)[C@H]1O)C2	inactive	inactive	inactive	9.22 µM (active)	inactive	–	–	–	–	–
CC(C)=CC/C=C(/C)[C@H]1CC[C@]2(C)[C@@H]1[C@H](O)CC1[C@@]3(C)CC[C@H](O)C(C)(C)[C@@H]3[C@@H](O[C@@H]3O[C@H](CO)[C@@H](O)[C@H](O)[C@H]3O[C@@H]3O[C@@H](C)[C@H](O)[C@@H](O)[C@H]3O)C[C@]12C (stereo not given in full)	inactive	inactive	inactive	inactive	inactive	–	–	–	–	–
O=C1NCc2nc3ccccc3c(=O)n2C1Cc1c[nH]c2ccccc12 (stereo not given)	inactive	inactive	inactive	inactive	inactive	–	–	–	–	–
CC1=CC(=O)CC(C)(CO[C@@H]2O[C@H](CO)[C@@H](O)[C@H](O)[C@H]2O)C1(O)/C=C/C(C)=C/C(=O)O (stereo not given in full)	inactive	inactive	inactive	13 µM (active)	inactive	–	–	–	–	–
Clc1ccc2c(c1)C1=NCCN1c1c(-c3noc(C4CC4)n3)ncn1-2	inactive	inactive	inactive	inactive	inactive	–	–	–	–	–
CC(/C=C/C1(O)C2(C)COC1(C)CC(=O)C2)O[C@@H]1O[C@H](CO)[C@@H](O)[C@H](O)[C@H]1O (stereo not given in full)	inactive	inactive	inactive	10.3 µM (active)	inactive	–	–	–	–	–
O=C(O)Cc1nn(Cc2nc3cc(C(F)(F)F)ccc3s2)c(=O)c2nccnc12	inactive	inactive	inactive	inactive	inactive	–	–	–	–	–
COc1cc(/C=C/C(=O)OC2CC(C)=C(C(=O)O)/C2=C/CO[C@@H]2O[C@H](CO)[C@@H](O)[C@H](O)[C@H]2O)ccc1O (stereo not given in full)	inactive	inactive	inactive	4.12 µM (active)	inactive	–	–	–	–	–
COC(=O)c1ccc(O[C@@H]2O[C@H](CO)[C@@H](O)[C@H](O)[C@H]2O)c(OC)c1	inactive	inactive	inactive	16.5 µM (active)	inactive	–	–	–	–	–
CC(=O)NCCCCn1c2c(c3ccccc31)C(=O)NCC2	inactive	inactive	inactive	inactive	inactive	–	–	–	–	–
COc1ccc(C(OC2OC(CO)C(O)C(O)C2O)C(C)O)cc1 (stereo not given)	inactive	inactive	inactive	14.7 µM (active)	inactive	–	–	–	–	–
C=C1CCC2C(OC(=O)C2(O)COC(C)=O)C2C(=C)C(O)CC12 (stereo not given)	inactive	inactive	inactive	7.36 µM (active)	inactive	–	–	–	–	–
C=CC(C)(O)CC/C=C(/C)C(=O)OC1C(OC2OCC(OC3OC(CO)C(O)C(O)C3O)C(OC3OCC(O)C(OC4OC(C)C(O)C(O)C4O)C3O)C2O)COC(OC(=O)C23CCC(C)(C)CC2C2=CCC4C5(C)CCC(OC6OC(CO)C(OC7OC(CO)C(O)C(OC8OCC(O)C(O)C8O)C7O)C(O)C6O)C(C)(C)C5CCC4(C)C2(C)CC3O)C1O (stereo not given)	–	–	–	–	–	3.07% [at 6.45 µM]	146% [at 6.41 µM]	2.49% [at 6.45 µM]	-7.71% [at 9.52 µM]	inactive [at 9.73 µM]
c1nc(NC2CCCCCC2)c2cc(CNC[C@H]3CCCO3)sc2n1	inactive	inactive	inactive	inactive	inactive	–	–	–	–	–
